Test results reported in PubChem BioAssay AID598 (SRMLSC, 2007).
Hit rate of the full screen: of about 85,000 compounds, about 5,100 (6%) were called active. What follows is part of a selection rich in actives, with near analogues and random picks from the rest. Values without a mark were called inactive.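 Rule for the calls: active = viability at or below 40%; inactive = viability above 40%.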

Experiment: proliferation blockers of H69AR lung cancer cells, primary screen, cell-based, human, 86K library (AID 598);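 note: multidrug resistant small cell line overexpressing MRP-1 efflux transporter; 100% = mean luminescence of untreated control wells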
Settings: H69AR lung tumor viability, ATP luminescence, 72 h; at 10 µM; active compounds read low

| SMILES | viability |
| --- | --- |
| O=C(NCc1ccco1)C1(c2ccc(Cl)cc2)CCCC1 | 96.8% |
| Cc1cccc(C)c1NC(=O)CCCSc1nnc(-c2ccco2)n1-c1ccccc1 | 34.3% (active) |
| COc1ccc(-c2cc(C(=O)NCc3ccco3)no2)cc1OC | 100% |
| CCC1(C)Cc2c(sc3nc4n(c(=O)c23)CCCS4)CO1 (centres undefined) | 93.3% |
| N#CC1=C(N)Oc2c(sc3ccccc23)C1c1ccco1 (centres undefined) | 14.4% (active) |
| O=C(NCCCn1ccnc1)Nc1ccc(Cl)cc1Cl | 93.2% |
| COC(CNC(=O)Cn1ncc2ccsc2c1=O)OC | 101% |
| Cc1cc(C(=O)Nc2ccccc2N2CCOCC2)c2ccccc2n1 | 67.9% |
| COc1ccc(C2CC(=O)n3c(nc4ccccc43)S2)cc1OC (centres undefined) | 115% |
| Cc1c(CCO)c(=O)n(-c2ccccc2)n1S(=O)(=O)c1ccc(F)cc1 | 75.6% |
| COc1ccc(-c2nn(-c3ccccc3)cc2C(=O)Nc2nc(CC(C)=O)ns2)cc1 | 86.5% |
| COc1ccc(C(=O)N(Cc2ccc(N(C)C)cc2)C2CCS(=O)(=O)C2)cc1 (centres undefined) | 80.1% |
| CNC(=S)N1N=C(c2ccccc2)CC1c1ccc(Br)cc1 (centres undefined) | 76.7% |
| Cc1nn(C(C)CC(=O)O)c(C)c1C (centres undefined) | 98.2% |
| Cc1ccc(/C=N/NC(=O)C2=NNC(c3ccccc3)(c3ccccc3)C2)c(O)c1 | 40.7% |
| CCCCOc1ccc(CSC(=N)N)cc1[N+](=O)[O-] | 5.08% (active) |
| CCOC(=O)N1CCN(S(=O)(=O)c2ccc(C(=O)Nc3ccc(F)cc3F)cc2)CC1 | 20.4% (active) |
| CN(C)CCNC(CC(=O)Nc1ccc(Cl)c(Cl)c1)C(=O)O (centres undefined) | 99.7% |
| COc1ccc(-n2nnnc2SCc2nc(N)nc(N3CCOCC3)n2)cc1 | 94.2% |
| COc1ccc(C2CC(c3ccc(C)cc3)Nc3ncnn32)cc1 (centres undefined) | 91.5% |
| CCOC(=O)C1CCN(C(c2cc3cc(C)cc(C)c3[nH]c2=O)c2nnnn2C2CCCCC2)CC1 (centres undefined) | 6.09% (active) |
| COC(=O)c1[nH]c2ccc(Br)cc2c1NC(=O)Oc1ccccc1 | 80.6% |

| SMILES | viability |
| --- | --- |
| CCC(C)Sc1nc2c(c(=O)[nH]c(=O)n2C)n1CC(O)COc1cccc2ccccc12 (centres undefined) | 30.7% (active) |
| COc1ccc(C(C#N)Nc2ccccc2C)cc1 (centres undefined) | 88.9% |
| Cc1c(Nc2nc3ccccc3nc2NS(=O)(=O)c2cccs2)c(=O)n(-c2ccccc2)n1C | 85.5% |
| O=C(Nc1cccc(NC(=O)c2ccco2)c1)c1cnccn1 | 87.2% |
| Cc1cccc(N2CCN(C(=O)c3cc4c(=O)[nH]c5ccccc5c4n3C)CC2)c1C | 36% (active) |
| Cc1ccc(C(=O)N2CCCC2)c(F)c1F | 87.4% |
| N#Cc1c2c(c(N3CCN(CCO)CC3)n3c1nc1ccccc13)CCCC2 | 85.5% |
| CCn1cc(C(=O)NCC2CCCO2)c(=O)c2cc(S(=O)(=O)N3CCCCC3)ccc21 (centres undefined) | 87.7% |
| CCCCn1c(SCC(=O)N2CCC(C(=O)OCC)CC2)nc2cc(S(N)(=O)=O)ccc21 | 48.4% |
| FC(F)(F)c1cnc(Oc2ccccc2-c2nnc(-c3ccc(Cl)cc3)o2)c(Cl)c1 | 92.2% |
| CC(C)(C)c1ccc(OC2=CS(=O)(=O)c3ccccc32)cc1 | 88% |
| Cc1ccc2cc(CCNC(=O)c3c(-c4ccccc4Cl)noc3C)c(=O)[nH]c2c1 | 86.2% |
| CN(Cc1nc2ccccc2c(=O)[nH]1)Cc1cc(=O)oc2ccc3ccccc3c12 | 91% |
| CCn1c(=O)cc(OCC(=O)NCCCN2CCN(c3cccc(Cl)c3)CC2)c2ccccc21 | 43.8% |
| COc1cc2c(cc1OC)CN(C(=O)c1cc(=O)c3ccccc3o1)CC2 | 18.1% (active) |
| O=C(CSc1nc2cccnc2n1Cc1ccccc1)N1CCc2ccccc21 | 70.1% |
| COc1c(C)cccc1C(=O)Nc1cc(Cl)ccc1N1CCOCC1 | 82.7% |
| Cc1cccc(NC(=O)C2CC(=O)OC23CCCC3)c1 (centres undefined) | 102% |
| Cc1ccccc1NC(=O)NCc1ccco1 | 99.6% |
| O=C(N/N=C/c1ccc(O)cc1)/C(=C/c1ccc([N+](=O)[O-])cc1)NC(=O)c1ccccc1 | 88.2% |
| CCNC(=O)NC(=O)C(C)OC(=O)c1cc(S(=O)(=O)N2CCCCCC2)ccc1OC (centres undefined) | 84.3% |
| COc1ccc(C2SCCN2S(=O)(=O)c2ccccc2)cc1OC (centres undefined) | 81.4% |

| SMILES | viability |
| --- | --- |
| CCN1C(=O)/C(=C2/Sc3ccc(OC)cc3N2C)SC1=Nc1ccc(C)cc1 | 66.1% |
| COC(=O)C1=C(C(=O)c2ccc(C)cc2)C(c2ccccc2)n2nnnc2N1 (centres undefined) | 93.9% |
| O=C(Nc1ccc(F)c(Cl)c1)C1CCN(S(=O)(=O)c2cccnc2)CC1 | 71.8% |
| Cc1cc(S(=O)(=O)NC2CCCCC2)ccc1OCC(=O)NCc1cccnc1 | 107% |
| Cc1cc(C)cc(N(CC(=O)N2CC=C(c3ccccc3)CC2)S(=O)(=O)c2c(C)noc2C)c1 | 22.6% (active) |
| Cc1ccc(-n2ncc3c2ncn2nc(-c4ccco4)nc32)c(C)c1 | 78.6% |
| Cc1cccc(C)c1OC(=O)CSc1nnc(-c2ccccc2)o1 | 98.4% |
| O=C(c1cc2sccc2n1Cc1ccc(F)cc1)N1CCc2ccccc21 | 76% |
| CCCCC(=O)Nc1ccc(C(=O)NCCCn2ccnc2)cc1 | 7.32% (active) |
| Cc1ccc(S(=O)(=O)NCCSC(C)(C)C)cc1 | 106% |
| O=C(/C=C/c1ccc(Cl)cc1Cl)c1cccnc1 | 0.85% (active) |
| c1ccc(Nc2n[nH]nc2-c2ccccc2)cc1 | 94.2% |
| CC(C)C(NC(=O)c1ccc(Cl)cc1)C(=O)O (centres undefined) | 111% |
| CC1CCc2c(sc3nc4n(c(=O)c23)CCS4)C1 (centres undefined) | 80.8% |
| O=S(=O)(Cc1cc(Sc2ccccc2)nc(-c2ccccc2)n1)c1ccccc1 | 84.3% |
| COc1ccccc1-n1nnnc1S(=O)(=O)Cc1ccc(Cl)cc1 | 1.36% (active) |
| CCOC(=O)C1=C(O)CSC1=Nc1cccc(Cl)c1 | 91.2% |
| CCC(c1nnnn1Cc1ccco1)N(CCc1ccccc1)Cc1cc2ccc(OC)cc2[nH]c1=O (centres undefined) | 23.2% (active) |
| C/C(=C\C(=O)c1cccnc1)Nc1ccc(C)c(C)c1 | 93.1% |
| CCOc1ccccc1Nc1nnc(SCC(=O)Nc2cc(C)on2)s1 | 71.1% |
